{
  "source": "PubChem BioAssay AID743100",
  "about": "(Vanderbilt Specialized Chemistry Center, 2013)",
  "note": "Unmarked numbers belong to inactive results. Calls of active or inactive are those of the source.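 How the source made its calls: active means calcium response above 60% of the acetylcholine maximum at human M5, as a positive modulator; inactive means the rest.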",
  "data": [
    {"biological_target": "Muscarinic acetylcholine receptor M5 (Homo sapiens) (UniProt P08912)", "sequence (P08912 whole entry, looked up)": "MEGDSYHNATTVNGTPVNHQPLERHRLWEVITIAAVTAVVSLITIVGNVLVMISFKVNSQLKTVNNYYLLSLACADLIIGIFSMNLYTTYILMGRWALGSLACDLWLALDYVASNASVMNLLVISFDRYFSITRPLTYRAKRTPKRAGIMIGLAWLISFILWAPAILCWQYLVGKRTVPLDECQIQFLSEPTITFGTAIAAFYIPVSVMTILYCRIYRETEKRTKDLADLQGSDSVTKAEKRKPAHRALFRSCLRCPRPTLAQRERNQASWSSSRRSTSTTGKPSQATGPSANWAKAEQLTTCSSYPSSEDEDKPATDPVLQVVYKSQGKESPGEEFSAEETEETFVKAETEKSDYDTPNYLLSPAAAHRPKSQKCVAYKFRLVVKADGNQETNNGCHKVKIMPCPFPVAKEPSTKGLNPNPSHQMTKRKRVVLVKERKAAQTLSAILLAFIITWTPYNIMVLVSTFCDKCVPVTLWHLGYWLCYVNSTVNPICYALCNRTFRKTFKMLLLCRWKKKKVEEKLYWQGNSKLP", "experiment": "M5 muscarinic receptor positive allosteric modulators, cell-based, single concentration, CHO-K1 hM5, calcium flux (AID 743100)", "conditions": "CHO-K1 hM5, Fluo-4 calcium flux, ACh EC20, active compounds read high; at 10 µM unless noted", "values": [
      {"smiles": "CCN(Cc1ccccc1)C(=O)C1CCN(S(=O)(=O)c2ccc(C(C)(C)C)cc2)CC1", "% ACh max response": "59.3% [at 30 µM]"},
      {"smiles": "CCN(C(=O)C1CCN(S(=O)(=O)c2ccc3c(c2)CCC3)CC1)[C@H](C)c1ccccc1", "% ACh max response": "91.5% (active)"},
      {"smiles": "CCN(Cc1ccccc1)C(=O)C1CCN(S(=O)(=O)c2ccc(C)cc2)CC1", "% ACh max response": "73.7% [at 30 µM] (active)"},
      {"smiles": "CCN(Cc1ccc(OC(F)(F)F)cc1)C(=O)C1CCN(S(=O)(=O)c2ccc3cn[nH]c3c2)CC1", "% ACh max response": "40.8%"},
      {"smiles": "CCN(Cc1ccccc1)C(=O)C1CCN(S(=O)(=O)c2ccccc2Cl)CC1", "% ACh max response": "33.6% [at 30 µM]"},
      {"smiles": "CCN(CC1CCN(S(=O)(=O)c2ccc3cn[nH]c3c2)CC1)C(=O)c1ccccc1", "% ACh max response": "13.7%"},
      {"smiles": "CCN(Cc1ccccc1)C(=O)C1CCN(S(=O)(=O)Cc2ccccc2Br)CC1", "% ACh max response": "5.25% [at 30 µM]"},
      {"smiles": "CCN(Cc1ccc(F)cc1)C(=O)C1CCN(S(=O)(=O)c2ccc3cn[nH]c3c2)CC1", "% ACh max response": "52.1%"},
      {"smiles": "CCN(C(=O)C1CCN(S(=O)(=O)c2ccc(-n3cccn3)cc2)CC1)[C@H](C)c1ccccc1C(F)(F)F", "% ACh max response": "22.7%"},
      {"smiles": "CCN(Cc1cccnc1)C(=O)C1CCN(S(=O)(=O)c2ccc3cn[nH]c3c2)CC1", "% ACh max response": "19.8%"},
      {"smiles": "CCN(Cc1ccccc1)C(=O)C1CCN(S(=O)(=O)c2ccccc2)CC1", "% ACh max response": "71.5% [at 30 µM] (active)"},
      {"smiles": "CCN(Cc1cccc(Cl)c1)C(=O)C1CCN(S(=O)(=O)c2ccc3cn[nH]c3c2)CC1", "% ACh max response": "73.9% (active)"},
      {"smiles": "CCN(Cc1ccccc1)C(=O)C1CCN(S(=O)(=O)c2cccc(C(F)(F)F)c2)CC1", "% ACh max response": "63.9% [at 30 µM] (active)"},
      {"smiles": "CCN(Cc1ccccc1)C(=O)C1CCN(S(=O)(=O)c2cccc(OC)c2)CC1", "% ACh max response": "72.2% [at 30 µM] (active)"},
      {"smiles": "CCN(Cc1cccc(F)c1)C(=O)C1CCN(S(=O)(=O)c2ccc3cn[nH]c3c2)CC1", "% ACh max response": "84.8% (active)"},
      {"smiles": "CCN(Cc1ccccc1)C(=O)C1CCN(S(=O)(=O)c2ccccc2C(F)(F)F)CC1", "% ACh max response": "21.7% [at 30 µM]"},
      {"smiles": "CCN(Cc1ccccc1)C(=O)C1CCN(S(=O)(=O)c2ccc(C)s2)CC1", "% ACh max response": "68.8% [at 30 µM] (active)"},
      {"smiles": "CCN(C(=O)C1CCN(S(=O)(=O)c2ccc3c(c2)CCO3)CC1)[C@H](C)c1ccccc1", "% ACh max response": "97.5% (active)"},
      {"smiles": "CCN(Cc1ccccc1)C(=O)C1CCN(S(=O)(=O)c2cccc(C#N)c2)CC1", "% ACh max response": "61% [at 30 µM] (active)"},
      {"smiles": "CC1c2ccccc2CCN1C(=O)C1CCN(S(=O)(=O)c2ccc3cn[nH]c3c2)CC1", "note": "(configuration not stated)", "% ACh max response": "36.3%"},
      {"smiles": "CCN(Cc1ccccc1)C(=O)C1CCN(S(=O)(=O)c2ccc3c(cnn3C)c2)CC1", "% ACh max response": "63.3% (active)"},
      {"smiles": "CCN(Cc1ccccc1)C(=O)C1CCN(S(=O)(=O)C(C)C)CC1", "% ACh max response": "20.8% [at 30 µM]"},
      {"smiles": "CCN(Cc1ccccc1)C(=O)C1CCN(S(=O)(=O)c2ccccc2C)CC1", "% ACh max response": "28.6% [at 30 µM]"},
      {"smiles": "CCN(Cc1cccc(C#N)c1)C(=O)C1CCN(S(=O)(=O)c2ccc3cn[nH]c3c2)CC1", "% ACh max response": "46.2%"},
      {"smiles": "CCN(Cc1ccccc1Cl)C(=O)C1CCN(S(=O)(=O)c2ccc3cn[nH]c3c2)CC1", "% ACh max response": "90.7% (active)"},
      {"smiles": "CCN(Cc1ccccc1)C(=O)C1CCN(S(=O)(=O)c2ccc3cnn(C)c3c2)CC1", "% ACh max response": "62.3% (active)"},
      {"smiles": "CCN(Cc1ccccc1)C(=O)C1CCN(S(=O)(=O)c2ccc(N3CCOCC3)nc2)CC1", "% ACh max response": "70% [at 30 µM] (active)"},
      {"smiles": "CCN(Cc1ccccc1)C(=O)C1CCN(S(=O)(=O)c2ccc(F)cc2)CC1", "% ACh max response": "56.2% [at 30 µM]"},
      {"smiles": "CCN(Cc1ccccc1)C(=O)C1CCN(S(=O)(=O)c2ccc3occc3c2)CC1", "% ACh max response": "82.1% [at 30 µM] (active)"},
      {"smiles": "CCN(Cc1ccccc1C(F)(F)F)C(=O)C1CCN(S(=O)(=O)c2ccc3[nH]ncc3c2)CC1", "% ACh max response": "90.2% (active)"},
      {"smiles": "CCN(Cc1ccc(SC)cc1)C(=O)C1CCN(S(=O)(=O)c2ccc3cn[nH]c3c2)CC1", "% ACh max response": "14%"},
      {"smiles": "CCN([C@H](C)c1ccccc1)S(=O)(=O)C1CCN(S(=O)(=O)c2ccc3occc3c2)CC1", "% ACh max response": "14.6%"}
    ]}
  ]
}
